Hits are enriched below; roughly 3.2% of the tested compounds scored in any of these assays.
MsrA inhibitor: inhibits bovine methionine sulfoxide reductase A; purified bovine MsrA, absorbance read-out; inhibition, % at 15.5 µM; actives 0.75% (n = 360,000); AID 651718; in the data active = inhibition above about 4.5%
PG9 Ab binder: PG9 antibody binding by small molecule; TR-FRET gp120-PG9 antibody binding; inhibition, % at 6.7 µM; actives 0.43% (n = 360,000); in the data active = inhibition above about 8.5%
rCAG RNA binder: r(CAG) repeat RNA binding | actives 1.3% (n = 370,000) | AID 651821 | inhibition, % at 3 µM | TO-PRO-1 dye displacement fluorescence;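 active = inhibition above the plate cutoff, the mean of all test compounds on that plate plus 3 SD, cut at about 35% in these data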;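 also: higher means more dye released from RNA so lower well fluorescence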
bovine MsrA act: activates bovine MsrA enzyme. purified bovine MsrA, absorbance read-out. activation, % at 10.6 µM. actives 0.3% (n = 360,000). AID 602163; in the data active = activation above about 7.5%
HGIII-sPLA2 inh: Blocks human group III sPLA2 activity; Q9NZ20; QFRET BODIPY PC-A2 liposome hydrolysis, fluorescence; inhibition, % at 12.2 µM; actives 0.56% (n = 370,000); AID 743126;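 active = inhibition above mean plus 3 SD of compounds lying within the high and low control bounds, cut at about 19% in these data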
Target sequence (Q9NZ20 whole entry, looked up): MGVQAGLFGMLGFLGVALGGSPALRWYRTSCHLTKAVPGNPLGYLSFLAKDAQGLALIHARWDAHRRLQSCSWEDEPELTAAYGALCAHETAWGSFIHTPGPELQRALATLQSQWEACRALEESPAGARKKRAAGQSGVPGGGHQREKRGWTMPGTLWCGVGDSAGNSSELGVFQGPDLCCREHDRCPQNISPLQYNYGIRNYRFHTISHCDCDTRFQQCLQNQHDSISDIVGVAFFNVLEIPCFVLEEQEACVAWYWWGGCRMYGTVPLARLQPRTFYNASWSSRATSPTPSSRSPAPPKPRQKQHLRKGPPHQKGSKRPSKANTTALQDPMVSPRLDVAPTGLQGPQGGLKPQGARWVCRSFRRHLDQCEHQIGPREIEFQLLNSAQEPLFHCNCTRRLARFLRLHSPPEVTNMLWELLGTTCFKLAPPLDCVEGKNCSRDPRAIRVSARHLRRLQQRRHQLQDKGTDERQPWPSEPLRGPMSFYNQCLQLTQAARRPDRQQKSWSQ
MsrA activ conf: confirmation of bovine methionine sulfoxide reductase A activators; shares compounds with bovine MsrA act; purified bovine MsrA, absorbance read-out; activation, % at 10.6 µM; actives 12% (n = 1,000); AID 602270; in the data active = activation above about 4%;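 also: enzyme coupled to thioredoxin and thioredoxin reductase with NADPH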
Of the large screens only hits and unclear results are named; the others gave an inactive call (follow-up assays come after a bar, where shown).

C#CCN1C=C(C(=O)OCC)C(C)N(Cc2ccccc2I)S1(=O)=O (centres undefined)	bovine MsrA act 11.8 | MsrA activ conf inactive
CCC(=O)Nc1nc(CC(=O)Nc2ccccc2)cs1	bovine MsrA act 9.4 | MsrA activ conf inactive
O=C(Nc1nncs1)c1cc2c(s1)CCC2	none
C[C@H]1COc2cccc(F)c2S(=O)(=O)N1C	none (no result: MsrA inhibitor, PG9 Ab binder, bovine MsrA act)
COc1ccccc1NC(=O)COC(=O)C12CC3CC(CC(Cl)(C3)C1)C2	bovine MsrA act 15 | MsrA activ conf inactive
COc1ccc(C(=O)NC(=S)NNC(=O)COc2ccccc2)cc1	none
COc1ccc(N=Nc2cc(C)ccc2O)cc1	none
S=c1[nH]nc(-c2cccnc2)n1/N=C/c1cccs1	bovine MsrA act 10 | MsrA activ conf inactive
O=C(Nc1ccccc1)/C(=C/c1ccccc1)NC(=O)c1ccco1	none
Cc1nc2ccccn2c1-c1ccnc(=S)[nH]1	bovine MsrA act 8.8 | MsrA activ conf inactive
COc1ccc(/C=C(\C#N)C(=O)Nc2cccnc2)cc1	none
COc1ccc2ccccc2c1C=NNC(=O)c1cc(-c2ccc(C)c(C)c2)n[nH]1	none (no result: MsrA inhibitor, PG9 Ab binder, bovine MsrA act)
COc1nc(OC)nc(N2CCC(C(=O)NCc3cccc(OC)c3OC)CC2)n1	none (no result: MsrA inhibitor, PG9 Ab binder, bovine MsrA act)
Cc1c(NC(=O)C(C)N2C(=O)C3CCCCC3C2=O)c(=O)n(-c2ccccc2)n1C (centres undefined)	bovine MsrA act 10 | MsrA activ conf inactive
N#Cc1cccc(C(=O)Nc2ccc(S(=O)(=O)Nc3nccs3)cc2)c1	none
CCC(Oc1ccccc1OC)C(=O)Nc1ccc2c(c1)OCCO2 (centres undefined)	bovine MsrA act 16 | MsrA activ conf inactive
CN(C)S(=O)(=O)c1cccc(NC(=S)NC(=O)c2ccco2)c1	bovine MsrA act 11.2 | MsrA activ conf inactive
Cc1nc(SCC(=O)NCCc2ccccc2)c2c(=O)n(C)c(=O)n(C)c2n1	none
CCOC(=O)NC(=O)CSc1cc(C)c2cc(C)cc(C)c2n1	none
NCCCCc1ccc2ccc3cccc4ccc1c2c34	none
C/C(=N\NC(=O)c1ccncc1)c1cc2ccccc2o1	none
O=C(NC(=S)NNC(=O)c1ccccc1[N+](=O)[O-])c1ccc(Br)cc1	bovine MsrA act 10.0 | MsrA activ conf inactive
COc1ccc(C(CNC(=O)c2cccc(N(C)C)c2)N2CCCC2)cc1 (centres undefined)	bovine MsrA act 9.0 | MsrA activ conf inactive
CCNC(=O)C1(C)CCCN(Cc2noc(-c3c(C)noc3C)n2)C1 (centres undefined)	bovine MsrA act 9.2 | MsrA activ conf inactive
CS(=O)(=O)N1CCN(C(=O)c2ccc(Cl)s2)CC1	bovine MsrA act 16 | MsrA activ conf inactive
O=C(COCc1ccccc1)N1CC[C@H]2[C@H](CCCN2Cc2ccc(F)cc2)C1	none (no result: MsrA inhibitor, PG9 Ab binder, bovine MsrA act)
COc1ccc(Cn2c(NC(=O)c3ccccc3)nc(Cc3ccccc3)c2Cc2ccccc2)c(OC)c1	none (no result: MsrA inhibitor, PG9 Ab binder, bovine MsrA act)
O=C(c1ccc(Cl)cc1Cl)N1CCC(c2nc3c(nnn3Cc3ccco3)c(=O)[nH]2)CC1	bovine MsrA act 23 | MsrA activ conf inactive
CC(C)NC(=O)N(C)C[C@@H]1OCc2cn(nn2)CCCC(=O)N([C@H](C)CO)C[C@H]1C	bovine MsrA act 13 | MsrA activ conf inactive
COc1ccccc1NCc1nc2ccccc2n1C	none (no result: MsrA inhibitor, PG9 Ab binder, rCAG RNA binder, bovine MsrA act)
Fc1ccc(NC(=S)Nc2ccccc2N2CCOCC2)cc1Cl	bovine MsrA act 9.7 | MsrA activ conf inactive
CC(C)(C)NC(=O)C(c1ccncc1)n1c(=O)c(-c2ccco2)nc2ccccc21 (centres undefined)	none (no result: bovine MsrA act)
O=C(CSc1nc2ccccc2nc1N1CCCCC1)N1CCN(S(=O)(=O)c2cc(Cl)ccc2Cl)CC1	none (no result: MsrA inhibitor, PG9 Ab binder, bovine MsrA act)
CCN=C1S/C(=C\c2cn(CC)c3ccccc23)C(=O)N1CC	none
COc1ccc2c(c1)CO[C@H]([C@H](O)CO)[C@H]2/C=C/c1ccccc1	none (no result: MsrA inhibitor, PG9 Ab binder, bovine MsrA act)
O=C1c2ccccc2-c2c1cccc2C(=O)N(CCO)CCO	bovine MsrA act 11.7 | MsrA activ conf inactive
COc1ccc(N(CC(=O)NCc2ccc(C)cc2)S(=O)(=O)c2c(C)nn(C)c2C)cc1	bovine MsrA act 9.7 | MsrA activ conf inactive
